Active and inactive are the calls of the source. How the source made its calls: active means hit-call score of the fitted dose curve at least 0.9, where 1 is the maximum; inactive means score below 0.9.
What was measured:
[1] = read-out: Human Leukocyte Antigen - DR isotype (HLADR), HLA-DRA (gene 3122); experiment: BSK_BE3C_HLADR: BioMAP Diversity Plus: BE3C Assay for Human Leukocyte Antigen - DR isotype (HLADR) Biomarker Activity (AID 2283032); conditions: primary human bronchial epithelial cells; actives raise or lower the signal
Procedure, shortened: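 Signal came from an ELISA for HLA-DR in human bronchial epithelial primary cells harvested 24 h after treatment; gain- and loss-of-signal fitting used DMSO controls as reference.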

[2] = read-out: Vascular cell adhesion molecule 1 (VCAM1), VCAM1 (gene 7412); experiment: BSK_4H_VCAM1: BioMAP Diversity Plus: 4H Assay for Vascular cell adhesion molecule 1 (VCAM1) Biomarker Activity (AID 2283033); conditions: primary human endothelial cells (HUVEC); actives raise or lower the signal
Procedure, shortened: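 Endpoint derived from bidirectional fitting against DMSO controls of VCAM-1 ELISA signal in umbilical vein endothelial cells sampled at 24 h following treatment.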

[3] = read-out: Interferon-gamma inducible Protein 10 (IP10), CXCL10 (gene 3627); experiment: BSK_BE3C_IP10: BioMAP Diversity Plus: BE3C Assay for Interferon-gamma inducible Protein 10 (IP10) Biomarker Activity (AID 2283034); conditions: primary human bronchial epithelial cells; actives raise or lower the signal
Procedure, shortened: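 Using primary human bronchial epithelial cultures, the assay captures IP-10 by ELISA one day (24 h) after exposure. Parallel SRB staining of total protein flags overt cytotoxicity. Fits run bidirectionally relative to DMSO.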

[4] = read-out: Monokine induced gamma interferon (MIG), CXCL9 (gene 4283); experiment: BSK_BE3C_MIG: BioMAP Diversity Plus: BE3C Assay for Monokine induced gamma interferon (MIG) Biomarker Activity (AID 2283035); conditions: primary human bronchial epithelial cells; actives raise or lower the signal;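 further: MIG protein measured by ELISA in BE3C cultures after 24 h of dosing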
Procedure, shortened: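 MIG level was determined by ELISA after 24 h chemical treatment of primary human bronchial epithelial cells. Values were fitted bidirectionally with DMSO as the negative control and activity baseline.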

[5] = read-out: Transforming growth factor beta 1 (TGFb1), TGFB1 (gene 7040); experiment: BSK_BE3C_TGFb1: BioMAP Diversity Plus: BE3C Assay for Transforming growth factor beta 1 (TGFb1) Biomarker Activity (AID 2283036;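 further: TGF-b1 protein level measured by ELISA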); conditions: primary human bronchial epithelial cells; actives raise or lower the signal
Procedure, shortened: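 In this human primary bronchial epithelial system, an ELISA quantified TGF-b1 one day after dosing. Endpoint changes in either direction were fitted relative to DMSO.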

[6] = read-out: urokinase plasminogen activator (uPA), PLAU (gene 5328); experiment: BSK_BE3C_uPA: BioMAP Diversity Plus: BE3C Assay for urokinase plasminogen activator (uPA) Biomarker Activity (AID 2283038); conditions: primary human bronchial epithelial cells; actives raise or lower the signal
Procedure, shortened: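 Using confluent primary human lung bronchial epithelial cultures, we dosed chemicals, waited 24 h, then ran a uPA ELISA, fitting bidirectionally against DMSO.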

[7] = read-out: Urokinase-type plasminogen activator receptor (uPAR), PLAUR (gene 5329); experiment: BSK_BE3C_uPAR: BioMAP Diversity Plus: BE3C Assay for Urokinase-type plasminogen activator receptor (uPAR) Biomarker Activity (AID 2283039); conditions: primary human bronchial epithelial cells; actives raise or lower the signal;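 further: uPAR protein level measured by ELISA on the cells; cells exposed to compound for one day before measurement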
Procedure, shortened: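 A uPAR ELISA serves as the readout, taken 24 h after treating primary human bronchial epithelial cells. Responses in either direction are fitted against DMSO, which defines baseline activity.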

[8] = read-out: Interleukin-6 (IL6), IL6 (gene 3569); experiment: BSK_CASM3C_IL6: BioMAP Diversity Plus: CASM3C Assay for Interleukin-6 (IL6) Biomarker Activity for (AID 2283040); conditions: primary human coronary artery smooth muscle cells; actives raise or lower the signal
[9] = read-out: Tissue plasminogen activator (tPA), PLAT (gene 5327); experiment: BSK_BE3C_tPA: BioMAP Diversity Plus: BE3C Assay for Tissue plasminogen activator (tPA) Biomarker Activity (AID 2283041); conditions: primary human bronchial epithelial cells; actives raise or lower the signal;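 further: tPA level quantified by ELISA one day after compound addition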
Procedure, shortened: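 Bidirectional curve fitting relative to DMSO defined activity, with tPA detected by ELISA in chemically treated human bronchial epithelial primary cells at 24 hours.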

[10] = read-out: Interleukin-8 (IL8), CXCL8 (gene 3576); experiment: BSK_CASM3C_IL8: BioMAP Diversity Plus: CASM3C Assay for Interleukin-8 (IL8) Biomarker Activity (AID 2283042); conditions: primary human coronary artery smooth muscle cells; actives raise or lower the signal;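 further: IL-8 protein level quantified by ELISA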
[11] = read-out: Human Leukocyte Antigen - DR isotype (HLADR), HLA-DRA (gene 3122); experiment: BSK_CASM3C_HLADR: BioMAP Diversity Plus: CASM3C Assay for Human Leukocyte Antigen - DR isotype (HLADR) Biomarker Activity (AID 2283043); conditions: primary human coronary artery smooth muscle cells; actives raise or lower the signal;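 further: cell-surface HLA-DR protein level quantified by ELISA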
[12] = read-out: Macrophage colony-stimulating factor (MCSF), CSF1 (gene 1435); experiment: BSK_CASM3C_MCSF: BioMAP Diversity Plus: CASM3C Assay for Macrophage colony-stimulating factor (MCSF) Biomarker Activity (AID 2283044); conditions: primary human coronary artery smooth muscle cells; actives raise or lower the signal;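 further: M-CSF protein amount quantified by ELISA after 24 h exposure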
[13] = read-out: Low-density lipoprotein receptor (LDLR), LDLR (gene 3949); experiment: BSK_CASM3C_LDLR: BioMAP Diversity Plus: CASM3C Assay for Low-density lipoprotein receptor (LDLR) Biomarker Activity (AID 2283045); conditions: primary human coronary artery smooth muscle cells; actives raise or lower the signal;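 further: LDLR protein level on the cell surface quantified by ELISA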
[14] = read-out: Monocyte Chemoattractant Protein-1 (MCP1), CCL2 (gene 6347); experiment: BSK_CASM3C_MCP1: BioMAP Diversity Plus: CASM3C Assay for Monocyte Chemoattractant Protein-1 (MCP1) Biomarker Activity (AID 2283046); conditions: primary human coronary artery smooth muscle cells; actives raise or lower the signal;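 further: MCP-1 level quantified by ELISA 24 h after dosing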
[15] = BSK_CASM3C_Proliferation: Cell Proliferation Assessment in the BioMAP Diversity Plus: CASM3C Assay (AID 2283047); conditions: primary human coronary artery smooth muscle cells;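 further: sulforhodamine B total protein stain as relative cell number at 560 nm; sub-confluent cells exposed 48 h before staining; fitted both ways against DMSO so gain or loss of cell number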
[16] = read-out: Monokine induced gamma interferon (MIG), CXCL9 (gene 4283); experiment: BSK_CASM3C_MIG: BioMAP Diversity Plus: CASM3C Assay for Monokine induced gamma interferon (MIG) Biomarker Activity (AID 2283048); conditions: primary human coronary artery smooth muscle cells; actives raise or lower the signal;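 further: MIG protein level measured by ELISA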
[17] = read-out: serum amyloid A (SAA), SAA1 (gene 6288); experiment: BSK_CASM3C_SAA: BioMAP Diversity Plus: CASM3C Assay for serum amyloid A (SAA) Biomarker Activity (AID 2283049); conditions: primary human coronary artery smooth muscle cells; actives raise or lower the signal;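 further: SAA protein level quantified by ELISA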
[18] = BSK_CASM3C_SRB: Viability Assessment in the BioMAP Diversity Plus: CASM3C Assay (AID 2283050); conditions: primary human coronary artery smooth muscle cells;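 further: cells exposed to compound for 24 h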
[19] = read-out: Thrombomodulin, THBD (gene 7056); experiment: BSK_CASM3C_Thrombomodulin: BioMAP Diversity Plus: CASM3C Assay for Thrombomodulin Biomarker Activity (AID 2283051); conditions: primary human coronary artery smooth muscle cells; actives raise or lower the signal;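 further: thrombomodulin protein level measured by ELISA 24 h after dosing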

Measured: AC50

CC(C)Oc1cc(-n2nc(C(C)(C)C)oc2=O)c(Cl)cc1Cl
active: [1] 27.4 µM | [2] 28.2 µM | [3] 33.9 µM | [6] 27.6 µM | [15] 29 µM | [19] 25.7 µM
inactive: all other assays above

Cc1c(F)c(F)c(COC(=O)C2C(/C=C(\Cl)C(F)(F)F)C2(C)C)c(F)c1F (centres undefined)
active: [19] 14 µM
inactive: all other assays above

N#Cc1cc(Br)c(O)c(Br)c1
active: [1] 11.9 µM | [2] 32 µM | [3] 23.5 µM
inactive: all other assays above

COc1nc(C)nc(NC(=O)NS(=O)(=O)c2ccccc2CCC(F)(F)F)n1
inactive: all assays above

CON(C)C(=O)Nc1ccc(Cl)c(Cl)c1
inactive: all assays above

CCOC(=O)C(Cl)Cc1cc(-n2nc(C)n(C(F)F)c2=O)c(F)cc1Cl (centres undefined)
inactive: all assays above
